Data from the supplement of paper PMC11417369.
In all, about 25,000 sequences were measured (“ln(normalized median fluorescence intensity)”: median about 7.1, highest 2% from about 10 on). The full list was thinned out, with the highest values kept by preference.

What follows are sequences tested on PfSIP2 AP2 domain 1 (GST-tagged) (assay: gcPBM binding intensity (ln(normalized median fluorescence intensity)); higher = stronger DNA binding).
Procedure, shortened: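 For binding intensity, the highest Masliner-normalised natural-log median intensity across replicate spots of either probe orientation was taken. Protein bound to the array was stained with Alexa488 anti-GST antibody and scanned at 488 nm. The protein, GST-tagged P. falciparum DNA-binding domains from E. coli at about 25 μg on average, had been applied for 1 h to an Agilent 4 × 180k array of primer-extended double-stranded 36-bp intergenic genomic probes and negative controls.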

Sequence | gcPBM binding intensity (ln)
AAAAAAAAAAAAAGTGCACACTTTTAATATAAATAT [CACACA_site3314] | 10.8
TATGGTATATACAACACACACACATATGTATATATA [CACACA_site927] | 7.14
TATTTATATTTATACACACACACAAAAAAAAAAAAA [CACACA_site6817] | 7.22
TAATTAATTTACATTTTAATTTTATACAAAATTTAT [CACACA_negctrl_site830] | 6.7
TTATATATTTATATATGTACACATTTTACCATTTTT [XGTACX_site2142] | 6.9
ATATATATATATAGTGCACACTTAAGAATATAAAGA [CACACA_site4771] | 10.2
AAATTTAACAACTTCAAACACACAATATATATATAT [CACACA_site2092] | 8.91
TTTTTATTTTTTTATTTCTTATCAAATAAAATATAT [XGTACX_negctrl_site537] | 6.84
ATATATATATATAAAGTGCAAAAATGAAAGTAAGAC [GTGCAC_site9850] | 9.25
AAAATAAAAATAAAAGCACACATAAATATATATATA [CACACA_site8409] | 8.73
TTAAGTAGTACATACACACACATATACAAAAAGAAA [CACACA_site3972] | 7.3
TATATTTTATATATGGTGCAACTTTTATTTAAATAA | 10.6
ACTATTTTCTTCAAAACATGCACCACATAAACATAA [TGCATGCA_site200] | 10.5
AATTATATGAAATAAACACACATATGCAATATTGCA [CACACA_site6988] | 6.98
AATATAAATATAAATATAAATATATATATATATATA [TGCATGCA_negctrl_site603] | 9.38
AAAGAAATATATACAAAAATATGAACAATTTATTAT [XGTACX_negctrl_site78] | 6.81
CAATATTTGTTATGGGTGCAAACCGCATATATATAA [GTGCAC_site9543] | 11
TTTTAAAATTATTAGGTGCATATTTATTCTATATTT | 10
TTGCACTCGTAAAAAGCACACATATAAAAACATTTA [CACACA_site7997] | 8.15
TTATAAAAAATTTTAGTGCATATATGATTTATATAT [GTGCAC_site9831] | 8.21
AAAGAACAAATAAAACATAAAATAATATATATAGAT [CACACA_negctrl_site1764] | 7.02
TGAAATTTTATTAATGTGCACATATATTTATTGTTC | 8.56
TATTAAAAATGTTAAGTGCAAAAATAAAAATTGTGG [GTGCAC_site9854] | 7.71

Sequence | gcPBM binding intensity (ln)
AACATATTGGATTTAGTGCACATATATATCATAATA | 10.3
AAGAAAATATATTCACATGAAGAATTAAAATAAAAC [TGCATGCA_negctrl_site119] | 7.14
TTTAATTTTTATATAACACACATATTGTAATTATGT [CACACA_site4566] | 6.97
AAAAATTAACAAAAGGTGCAAACAAATAGTGGTTTT [GTGCAC_site9998] | 10.8
CTGTACACTTAAACGGTGCAAAAAGAAAAAAAAGAA | 10.9
TGCACGCACAGACACACACACAACTAAAAAATAATG [CACACA_site7250] | 7.33
AATTTAATATAATGCACACATAAAAAAAAATTCAAA [CACACA_site2062] | 7.16
TGCACAAAATTATGCACACACCTAAAATTAATTTTT [CACACA_site5596] | 8.28
GTTAATATTTTTGGGGGTACTTAAAAAAAAAAAAAA [XGTACX_site1477] | 7.78
AGTACAGACATAGACACACACACACCCATAAAAAAA [CACACA_site1515] | 7.24
TATGTACAGACATATACACACCTCTATAATCTATAT [CACACA_site6482] | 7.09
AAAATACGAATATAAACATGCACCATATAGAACAAA [TGCATGCA_site925] | 10.7
ACATATATATATATATATAATATTTTATATTTATTA [CACACA_negctrl_site713] | 7.49
TATGTAATAAATAGTACACACACACCGATATATATA [CACACA_site8389] | 7.46
ACATTTAAAATTTATGCATGTGGTGTTTTGTATATA [TGCATGCA_site534] | 7.26
AATATTTGTTAAAGAGGTACACCATTTGGTAGGGAA [XGTACX_site2165] | 7.06
AAAATCTAATATAATGCACACATAAAAAAAAATCAA [CACACA_site9211] | 7.52
ATATATATTAATTTTGTGCACAAATGGAAATGTTTG [GTGCAC_site9971] | 8.34
TATAAATATCTGTATGCACACATTTTTTTTGGAAAA [CACACA_site4734] | 8.04
AATATACATAACAAGGTGCAAAAAATATTGTTCATA [GTGCAC_site9499] | 10.9
AAATACATATTTAGAAGTACATTTATACATTTAATA [XGTACX_site8871] | 7.04
TATATATAATATAGTGCATGTAAAAAATAAACCATG [TGCATGCA_site932] | 9.18
ATATTTAAAGAATAAGTGCAAAATGTAATTAATTTT [GTGCAC_site9901] | 7.91

Sequence | gcPBM binding intensity (ln)
TTTAATATTATTATTTTACACACTTTTTTCCTTTTA [CACACA_site8780] | 6.64
ATGGTATAAAAAAATACACACTTATATATATTCTTA [CACACA_site4427] | 6.86
TATAATAAAATTTTTACACACTTTAAAAAAAAAAAA [CACACA_site524] | 6.88
TTTTTCTTTTTTTTTTTAATAATATATAACAAATTT [CACACA_negctrl_site1724] | 6.81
ACATATTATATATGTGTGCACATATATATATATTTA [GTGCAC_site9591] | 8.7
AATATTGTATATAATAAACACACAATATTAAAAATA [CACACA_site8262] | 6.99
ATTTATTTATACAAAGTGCAATATTTTGTTAAAGTC [GTGCAC_site9618] | 7.89
ATTTTGTGTAGTGATGCATGTTATATATATATTTGA [TGCATGCA_site422] | 7.33
AAGTAGTGTTAATACTGTACTTATATTTTTTATTAT [XGTACX_site8264] | 6.92
AAAAAAAAATATAACAGTACATAAACATATGAATAT [XGTACX_site7093] | 6.91
ATAATAAATACACTAGTGCAAAATAATATATGTACT [GTGCAC_site9707] | 8.13
ATTACATACGAGCACACGTAAAAGTATAATATAAAA [GTGCAC_negctrl_site446] | 6.94
ACAATATTTTTTTATAAACACACATATATATAAATA [CACACA_site9175] | 7.18
TTGTTCTTATTTCATTTTTATATGATATTTCATTAT [CACACA_negctrl_site1619] | 7.17
ATTTTTTAAATTTAAACACACATTTTGTATATGTTT [CACACA_site1654] | 7.02
AGGATATGCAGACACACACACATATAGATTTATATA [CACACA_site7100] | 7.08
CCATTTTAAATATGCACACAGATGCACTAACACATT [CACACA_site5099] | 10.5
ATATATGTATTTAATACACACAAAACTTTCATTCCA [CACACA_site3531] | 6.9
TTTTTTTTTAAGTTTGCACACATGGAAGACAAAAAT [CACACA_site2505] | 7.96
TAAAAGAAATAAGGTGCACACATATACATATATATA [CACACA_site8037] | 11.8
TTTTTTGTTATGCGGGTGCATATAATAATGTGATGA | 10.8
TATATATCAATATTTACACACATGCGCCCACATAAA [CACACA_site7185] | 7.57
GCAGCAGCATTTTCAGTGCATTATTATATTGTTCAT [GTGCAC_site9926] | 7.98

Sequence | gcPBM binding intensity (ln)
TCTGTAAATACGTGCACACACAAATCACAAATGTGA [CACACA_site330] | 9.89
CACGTGAAAATACAAGCATGCAAGCTTTTTTTTTCT [TGCATGCA_site642] | 6.53
CTTCTGGACAGGAATGCACACATTTTTTTTTCTTTT [CACACA_site1807] | 7
ATATTTTATGTAAAGGTGCAAAACAACATTAAAAAA | 10.5
ATCTCTACAAAGTGCACACACGTAAAAACATATATA [CACACA_site6046] | 10.8
TATGTTTACATATACGTGCACATGAATGTATACATT [GTGCAC_site9894] | 9.69
TTGATTATAATTAGTACACACAAAATACATGCGGGG [CACACA_site2277] | 7.82
CCATTTTAAATATGCACACAGATGCACTAACCCATT [CACACA_site1883] | 10.7
TAAGAAATAAATAGTACACACATAGACACACGCACA [CACACA_site6821] | 8
TATATAATATATATAGTGCATAAGTTCAAAAGAATA [GTGCAC_site9805] | 8.73
AATATAATATATTGCACACAAAAAGTGAATTATTCT [CACACA_site1684] | 7.12
ATCTTTCAATAATTCACACATATATATATATATATA [CACACA_site4598] | 9.91
CATGTATGTACCATGGTGCAACAATATTTTTAACAA [GTGCAC_site9597] | 10.6
TATATATATATGTGCACACATAATAAAAAAAAAAAT [CACACA_site3831] | 9.49
TACGTAATAATATGCACACAAATAAACTTTATAAAT [CACACA_site3501] | 8.22
TTAACAAAATTTCCGTGTACGTAAATAAGAACATAG [XGTACX_site7200] | 7.25
AATATAAATAAAAACACACACAATGGTACATATATA [CACACA_site3671] | 7.02
AAAGGTTTATATGATACACACATAAGTGATCAGGTT [CACACA_site190] | 6.75
TGCGGAAATAAGTGCACACATAGATATATGTATTTT [CACACA_site3689] | 10.8
TTATCTCTACAAAGTGCACACACGTAAAAACATATA [CACACA_site3957] | 10.4
